Active and inactive are the calls of the source. Unless noted, no rule for the calls is given here.
Experiments:
[1] = system: Wnt5a (protein binding on small-molecule microarray); test: Wnt5a binders on small-molecule microarray, primary screen, biophysical, 635/667 nm fluorescence (AID 1142); conditions: 635 nm fluorescence, higher = more signal;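 also: fluorescence read at 667 nm with signal to noise per printed feature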
[2] = cell viability in Huh7 cells, primary screen, cytotoxicity control for HCV replication inhibitor project, CellTiter-Glo luminescence, basal, 48 h (AID 1143); conditions: Huh7 HCV replicon, higher = more signal, called active from +8 up or from −8 down;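 also: Huh7 hepatoma cells carrying a hepatitis C replication reporter with no stimulus; test concentration not given here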
[3] = P. aeruginosa biofilm formation inhibitors, primary screen, PAO1 strain, BacTiter-Glo luminescence, LB-PBS (AID 1144); conditions: 12 h, higher = more signal
[4] = CREB reporter modulators without forskolin, primary screen, cell-based, PC12, CRE-LacZ reporter, unstimulated (AID 1145); conditions: no forskolin, luminescence, 4.5 h, higher = more signal, called active from +8 up or from −8 down
[5] = CREB reporter modulators under forskolin, primary screen, cell-based, PC12, CRE-LacZ reporter, forskolin-stimulated (AID 1146); conditions: luminescence, 4.5 h, higher = more signal, called active from +8 up or from −8 down;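 also: PC12 cells with 6xCRE LacZ reporter stimulated by forskolin 10 µM; beta-galactosidase reporter signal reflecting CREB driven transcription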
[6] = biological target: Streptavidin (Streptomyces avidinii) (UniProt P22629); test: streptavidin binders on small-molecule microarray, primary screen, artefact control for SMM compound annotation, biophysical, 635/667 nm fluorescence (AID 1147); conditions: streptavidin binding, higher = more signal;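 also: signal reflects streptavidin binding to arrayed compounds as a control protein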
Streptavidin (Streptomyces avidinii), sequence (P22629 whole entry, looked up): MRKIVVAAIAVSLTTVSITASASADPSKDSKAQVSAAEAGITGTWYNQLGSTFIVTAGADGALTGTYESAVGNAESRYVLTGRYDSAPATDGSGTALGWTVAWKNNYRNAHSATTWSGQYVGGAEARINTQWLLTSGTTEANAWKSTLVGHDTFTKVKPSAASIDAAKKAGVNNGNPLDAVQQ

[7] = small-molecule binders of probe aInhba, primary screen, biochemical, small-molecule microarray, 635/667 nm fluorescence (AID 1148); conditions: higher = more signal;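 also: score merges 667nm spot fluorescence with signal-to-noise for antibody binding to printed compounds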
Torsin-1A (Homo sapiens) [8] = biological target: Torsin-1A (Homo sapiens) (UniProt O14656); test: torsin A binders from cell lysate, primary screen, small-molecule microarray, wild-type, 635/667 nm (AID 1149); conditions: COS7 hTOR1A-WT lysate, 635 nm fluorescence, higher = more signal
Torsin-1A (Homo sapiens), sequence (O14656 whole entry, looked up): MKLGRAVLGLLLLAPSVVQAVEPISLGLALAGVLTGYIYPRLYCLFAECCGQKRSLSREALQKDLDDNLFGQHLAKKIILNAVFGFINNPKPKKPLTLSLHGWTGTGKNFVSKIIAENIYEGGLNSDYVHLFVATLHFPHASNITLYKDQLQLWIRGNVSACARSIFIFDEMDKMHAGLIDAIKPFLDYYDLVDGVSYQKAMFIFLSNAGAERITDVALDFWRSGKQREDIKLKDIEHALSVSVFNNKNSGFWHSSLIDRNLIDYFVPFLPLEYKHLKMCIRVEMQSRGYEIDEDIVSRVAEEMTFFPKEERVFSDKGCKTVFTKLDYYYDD

Torsin-1A (Homo sapiens) [9] = biological target: Torsin-1A (Homo sapiens) (UniProt O14656); test: small-molecule binders of mutant TOR1A in lysate, primary screen, cell lysate, small-molecule microarray, COS7 lysate, 635/667 nm fluorescence (AID 1150); conditions: COS7 hTOR1A mutant lysate, 635 nm fluorescence, higher = more signal;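 also: score pools 667 nm emission and signal to noise measuring lysate protein binding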
[10] = system: Sonic hedgehog protein (Shh); test: small-molecule binders of Shh protein, primary screen, biochemical, small-molecule microarray, 635/667 nm fluorescence (AID 1151); conditions: small-molecule microarray binding, 635 nm fluorescence; higher = more signal;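 also: Shh protein binding to compounds spotted on small-molecule microarray slides; score combines spot fluorescence intensity with signal-to-noise across triplicate slides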
[11] = E. coli DRC41 culture turbidity changes, primary screen, E. coli filamentation inducer project, strain DRC41, OD650, 48 h (AID 1152);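 also: E. coli MC1000 strain DRC41 lacking acrAB efflux pump and sulA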; conditions: E. coli DRC41 (acrAB sulA), higher = more signal, called active from +8 up or from −8 down
[12] = small-molecule binders of probe aLefty1, primary screen, biochemical, small-molecule microarray, 635/667 nm fluorescence (AID 1153); conditions: higher = more signal;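 also: score merges spot fluorescence with signal-to-noise ratio from the scanned slide images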
[13] = PSAC antagonists in infected red cells, primary screen, cell-based, P. falciparum Indochina, OD700, 1 h (AID 1154); conditions: P. falciparum Indochina infected RBC osmotic lysis, higher = more signal, called active from +8 up or from −8 down
[14] = PSAC antagonists in infected red cells, primary screen, cell-based, P. falciparum Indochina, OD700, 2 h (AID 1155);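 also: lysis reports solute entry through the parasite surface anion channel PSAC; channel blockers reduce lysis of infected cells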; conditions: P. falciparum Indochina infected erythrocytes, osmotic lysis OD700; higher = more signal, called active from +8 up or from −8 down
[15] = osmotic lysis modulators in infected erythrocytes, primary screen, PSAC antagonist project, cell-based, P. falciparum Indochina, OD700, 3 h (AID 1156); conditions: higher = more signal, called active from +8 up or from −8 down
[16] = PSAC antagonists in infected red cells, primary screen, cell-based, P. falciparum Indochina, OD700, 18 h (AID 1157); conditions: P. falciparum Indochina infected erythrocytes, osmotic lysis OD700, 18 h; higher = more signal, called active from +8 up or from −8 down
[17] = modulators of S6 phosphorylation in cells, primary screen, cell-based, A549, cytoblot, luminescence, serum-stimulated (AID 1158); conditions: A549 phospho-S6 cytoblot, 5 h, higher = more signal;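 also: serum-stimulated A549 lung adenocarcinoma cells; signal is phosphorylated S6 detected by cytoblot immunostaining with HRP secondary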
[18] = biological target: NADPH oxidase 2 (Homo sapiens) (UniProt P04839); test: NOX2-dependent H2O2 signal modulators, primary screen, NOX inhibitor project, cell-based, HEK293-NOX2, PMA-stimulated, Amplex Red fluorescence (AID 1159); conditions: 45 min, higher = more signal, called active from +8 up or from −8 down; also: test concentration not given here
NADPH oxidase 2 (Homo sapiens), sequence (P04839 whole entry, looked up): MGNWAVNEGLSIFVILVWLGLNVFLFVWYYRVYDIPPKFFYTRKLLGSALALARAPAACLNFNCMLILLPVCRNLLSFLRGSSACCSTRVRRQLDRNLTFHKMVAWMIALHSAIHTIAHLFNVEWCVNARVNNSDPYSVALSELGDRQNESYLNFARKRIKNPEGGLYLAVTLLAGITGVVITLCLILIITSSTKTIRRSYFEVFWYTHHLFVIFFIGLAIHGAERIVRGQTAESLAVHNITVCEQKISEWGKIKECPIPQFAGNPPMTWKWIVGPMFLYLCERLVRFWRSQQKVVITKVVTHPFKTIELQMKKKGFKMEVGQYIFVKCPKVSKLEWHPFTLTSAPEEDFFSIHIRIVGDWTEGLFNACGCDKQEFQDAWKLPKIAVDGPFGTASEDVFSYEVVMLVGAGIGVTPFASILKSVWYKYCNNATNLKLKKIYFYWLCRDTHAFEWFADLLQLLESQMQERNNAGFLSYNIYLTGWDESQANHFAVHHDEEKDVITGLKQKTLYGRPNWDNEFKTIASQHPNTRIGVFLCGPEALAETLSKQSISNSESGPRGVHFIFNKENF

[19] = biological target: NADPH oxidase 4 (Homo sapiens) (UniProt Q9NPH5); test: NOX4-dependent H2O2 signal modulators, primary screen, NOX inhibitor project, cell-based, HEK293-NOX4, tetracycline-induced, Amplex Red fluorescence (AID 1160); conditions: 45 min, higher = more signal, called active from +8 up or from −8 down
NADPH oxidase 4 (Homo sapiens), sequence (Q9NPH5 whole entry, looked up): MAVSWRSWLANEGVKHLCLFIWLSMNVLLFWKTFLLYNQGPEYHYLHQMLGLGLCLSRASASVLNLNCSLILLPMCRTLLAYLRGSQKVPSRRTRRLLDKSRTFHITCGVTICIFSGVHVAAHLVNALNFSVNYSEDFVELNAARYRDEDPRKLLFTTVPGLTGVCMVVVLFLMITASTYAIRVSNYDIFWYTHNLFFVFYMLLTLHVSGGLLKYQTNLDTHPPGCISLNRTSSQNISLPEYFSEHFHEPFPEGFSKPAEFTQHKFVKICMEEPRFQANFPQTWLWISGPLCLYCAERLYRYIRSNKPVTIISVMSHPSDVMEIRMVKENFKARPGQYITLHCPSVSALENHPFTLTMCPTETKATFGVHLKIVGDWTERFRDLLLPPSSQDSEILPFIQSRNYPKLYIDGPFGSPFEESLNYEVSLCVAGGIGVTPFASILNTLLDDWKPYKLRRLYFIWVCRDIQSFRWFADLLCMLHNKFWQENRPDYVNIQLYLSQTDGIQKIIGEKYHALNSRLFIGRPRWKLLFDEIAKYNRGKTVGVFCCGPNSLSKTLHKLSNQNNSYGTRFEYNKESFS

[20] = biological target: NADPH oxidase 5 (Homo sapiens) (UniProt Q96PH1); test: NOX5-dependent H2O2 signal modulators, primary screen, NOX inhibitor project, cell-based, HEK293-NOX5, Amplex Red fluorescence (AID 1161); conditions: HEK293-NOX5, ionomycin, 45 min, higher = more signal
NADPH oxidase 5 (Homo sapiens), sequence (Q96PH1 whole entry, looked up): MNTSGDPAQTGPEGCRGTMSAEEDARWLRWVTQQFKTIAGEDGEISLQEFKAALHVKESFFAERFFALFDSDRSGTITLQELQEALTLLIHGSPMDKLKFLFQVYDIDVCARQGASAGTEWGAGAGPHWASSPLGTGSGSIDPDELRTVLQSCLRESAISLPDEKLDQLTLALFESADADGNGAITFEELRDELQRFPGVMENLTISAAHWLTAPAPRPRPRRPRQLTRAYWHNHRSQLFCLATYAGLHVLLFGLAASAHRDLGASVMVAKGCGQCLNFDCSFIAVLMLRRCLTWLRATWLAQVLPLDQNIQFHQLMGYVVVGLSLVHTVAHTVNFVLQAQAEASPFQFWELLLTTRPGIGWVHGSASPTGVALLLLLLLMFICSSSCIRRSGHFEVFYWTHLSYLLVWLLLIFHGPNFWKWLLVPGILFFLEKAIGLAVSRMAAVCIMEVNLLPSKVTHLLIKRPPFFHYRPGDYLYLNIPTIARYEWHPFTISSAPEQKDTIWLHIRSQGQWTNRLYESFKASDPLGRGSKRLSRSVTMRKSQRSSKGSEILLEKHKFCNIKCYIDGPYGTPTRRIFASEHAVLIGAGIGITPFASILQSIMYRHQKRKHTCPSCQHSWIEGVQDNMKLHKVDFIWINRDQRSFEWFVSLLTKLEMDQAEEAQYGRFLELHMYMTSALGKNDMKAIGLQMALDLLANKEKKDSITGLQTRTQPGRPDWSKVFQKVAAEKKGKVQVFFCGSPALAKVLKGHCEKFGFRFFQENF

Compound | composite z-score [1] | z-score [2] | z-score [3] | z-score [4] | z-score [5] | composite z-score [6] | composite z-score [7] | composite z-score (Torsin-1A (Homo sapiens) [8]) | composite z-score (Torsin-1A (Homo sapiens) [9]) | composite z-score [10] | z-score [11] | composite z-score [12] | z-score [13] | z-score [14] | z-score [15] | z-score [16] | z-score [17] | z-score [18] | z-score [19] | z-score [20]
COc1ccc([Si](C)(C)[C@H]2[C@H](CCO)O[C@@]3(C(=O)N(Cc4cccc(N5C(=O)c6cccc7cccc5c67)c4)c4ccccc43)[C@@H]2C)cc1 | 0.346 | -6.95 (inactive) | 0.0998 (inactive) | -0.011 (inactive) | -1.37 (inactive) | 0.343 | -0.176 | -0.697 | -0.318 | 0.329 | 0.0084 (inactive) | -0.012 | 1.54 (inactive) | 2.2 (inactive) | 0.712 (inactive) | 1.31 (inactive) | 1.26 | -0.139 (inactive) | 0.61 (inactive) | 1.6
CO[C@H]1O[C@H](CO)[C@@H](OC(=O)Nc2ccccc2-c2ccccc2)[C@H](OC(=O)Nc2ccccc2-c2ccccc2)[C@H]1OC(=O)Nc1ccccc1-c1ccccc1 | 0.764 | -3.73 (inactive) | -0.587 (inactive) | 1.65 (inactive) | -0.823 (inactive) | 0.244 | 0.243 | 0.93 | 0.885 | 1.61 | 0.236 (inactive) | 0.427 | 3.93 (inactive) | 1.27 (inactive) | -0.623 (inactive) | 1.16 (inactive) | 0.311 | 1.26 (inactive) | -0.874 (inactive) | -0.439
CCCCC(=O)N(Cc1ccccc1F)[C@@H]1CC(C(=O)NCCO)=C[C@H](Oc2c(I)cc(CO)cc2OC)[C@H]1O | 1.91 | -2.1 (inactive) | -0.43 (inactive) | 0.673 (inactive) | 0.377 (inactive) | -0.291 | 0.0541 | 1.68 | 0.769 | 2.45 | 0.381 (inactive) | 0.298 | 5.42 (inactive) | 3.13 (inactive) | 2.17 (inactive) | 1.48 (inactive) | 0.245 | 1.27 (inactive) | 0.438 (inactive) | -3.95
COc1ccc(C#Cc2ccc3c(c2)[C@]2(C(=O)N3)[C@H](C(=O)N3CCc4cc(OC)c(OC)cc4C3)[C@H]3C(=O)O[C@H](c4ccccc4)[C@H](c4ccccc4)N3[C@@H]2c2ccc(OCCO)cc2)cc1 | 0.665 | -0.763 (inactive) | -0.745 (inactive) | -0.258 (inactive) | -0.166 (inactive) | 1 | 0.136 | 0.947 | 0.488 | 1.88 | 1.82 (inactive) | 0.423 | 5.73 (inactive) | 2.37 (inactive) | 0.279 (inactive) | 1.42 (inactive) | 0.0867 | 0.0908 (inactive) | 0.246 (inactive) | 0.115
C=CCNC(=O)[C@H]1[C@@H]2C(=O)O[C@@H](c3ccccc3)[C@@H](c3ccccc3)N2[C@@H](c2ccc(OCCO)cc2)[C@]12C(=O)N(C(=O)OCCOC)c1ccc(C#CC3(O)CCCCCC3)cc12 | 0.558 | -2.88 (inactive) | -0.148 (inactive) | 0.761 (inactive) | 0.309 (inactive) | 0.37 | 0.569 | 1.79 | 0.907 | 1.65 | 0.838 (inactive) | 0.658 | 1.92 (inactive) | 0.742 (inactive) | 0.0102 (inactive) | 0.509 (inactive) | 0.0127 | 1.56 (inactive) | 0.972 (inactive) | 1.02
COc1ccc(C#Cc2ccc3c(c2)[C@]2(C(=O)N3)[C@H](c3ccc(OCCO)cc3)N3[C@H](c4ccccc4)[C@H](c4ccccc4)OC(=O)[C@H]3[C@@H]2C(=O)Nc2nc3ccccc3s2)cc1 | 0.603 | -2.92 (inactive) | -1.54 (inactive) | 0.918 (inactive) | -0.203 (inactive) | 1.07 | 0.143 | 1.15 | 0.564 | 1 | 1.84 (inactive) | 0.547 | 2.24 (inactive) | 2.11 (inactive) | 2.04 (inactive) | 1.94 (inactive) | 0.418 | 1.7 (inactive) | 0.74 (inactive) | 0.177
COc1ccc(C#Cc2ccc3c(c2)[C@]2(C(=O)N3)[C@H](C(=O)N3CCN(c4ncccn4)CC3)[C@H]3C(=O)O[C@H](c4ccccc4)[C@H](c4ccccc4)N3[C@@H]2c2ccc(O)cc2)cc1 | 0.205 | -0.629 (inactive) | -0.747 (inactive) | 0.775 (inactive) | -0.612 (inactive) | 1.04 | 0.13 | -0.0852 | 0.231 | 0.88 | -0.475 (inactive) | 0.583 | 1.5 (inactive) | 1.59 (inactive) | 0.474 (inactive) | 0.686 (inactive) | -0.2 | 1.25 (inactive) | -0.171 (inactive) | -0.146
O=C(NCC(F)(F)F)[C@@H]1c2ccccc2C(=O)N(Cc2ccccc2)[C@H]1c1ccc(CO)cc1 | -0.18 | -0.223 (inactive) | -0.0791 (inactive) | -0.269 (inactive) | -0.461 (inactive) | -0.27 | -0.214 | 0.111 | 0.0036 | -0.911 | 0.467 (inactive) | -0.147 | 0.878 (inactive) | -0.453 (inactive) | 0.239 (inactive) | -0.406 (inactive) | -0.325 | -0.489 (inactive) | 0.597 (inactive) | -0.601
